TDP1 cell noCPT = qHTS for Inhibitors of human tyrosyl-DNA phosphodiesterase 1 (TDP1): qHTS in cells in absence of CPT; DT40 Tdp1-/- hTDP1 cells, no CPT, ATP luminescence, 48 h; Potency, µM (top dose mostly 46.2 µM), hits mostly inhibitors; hit rate 15% among 420,000; AID 686978, 2013; note: nearly all actives have a fitted effect of over 55% in size
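A cellular qHTS used chicken DT40 cells lacking endogenous Tdp1 but carrying stably transfected human TDP1. Compounds were applied without camptothecin, and cell growth kinetics were judged by ATP-dependent luminescence after ≥48 hr.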
HepG2 viability = HepG2 cytotoxicity, counter-screen for TGF-b inhibitors. Potency, µM (titrated, usually from 46.1 µM), hits mostly cytotoxic. AID 588856. HepG2 CAGA-GFP viability, ATP luminescence, 18 h. hit rate 0.76% among 410,000
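CellTiter-Glo luminescence gave cytotoxicity after 18 hours at 37 degrees C. The cells were HepG2 CAGA-GFP in 1% FBS DMEM, stimulated with 500 pg/mL TGF-beta after compound addition. %Activity was normalised to no-cell wells (complete cell-killing) and DMSO (no toxicity), and curves were fitted and classified.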
IL-1B inflam inh = inhibitors of inflammasome signaling (IL-1 beta secretion); THP-1 LPS/ATP IL-1B secretion, AlphaLISA, 16 h; hits give low values; hit rate 4.7% among 360,000; activity change, % at 57.5 µM; in the data active = activity change below about -50%; inconclusive = mostly about -30% to -49%
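Secreted IL-1B measured by AlphaLISA bead assay after 16 h compound exposure of THP-1 cells; compounds (final up to 57.5 uM) added 1 h before LPS (250 ng/mL) and ATP (1.25 mM) stimulation; lower signal means less secretion.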
DT40 TDP1 CPT = growth inhibition of DT40 Tdp1-/-;hTDP1 cells with camptothecin (screen for TDP1 inhibitors) | chicken DT40 Tdp1-/-;hTDP1 cells + 20 nM CPT, ATP luminescence, 48 h | Potency, µM (highest dose often 46.2 µM), hits mostly inhibitors | hit rate 12% among 420,000 | AID 686979; note: nearly all actives have a fitted effect of over 55% in size
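Chicken DT40 Tdp1-/- cells stably complemented with human TDP1 were seeded at 400 cells/well in medium containing 20 nM camptothecin, exposed to pin-transferred compounds, and grown at 37 °C for at least 48 hr. Viability was read as ATP luminescence.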
TGFb SMAD3 inh = blocks TGF-b signaling | HepG2 CAGA-GFP TGF-b/SMAD3 reporter, GFP fluorescence, 18 h; TGF-beta stimulated, 500 pg/mL final | Potency, µM (top dose mostly 46.1 µM), most hits filed as inhibitors | hit rate 1.2% among 410,000 | AID 588855; note: nearly all actives have a fitted effect of over 65% in size
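Using HEPG2 CAGA-GFP reporter cells at 1000 cells/well, we pinned test compounds, stimulated with recombinant TGF-beta (500 pg/mL final) and measured total well GFP after 18 h.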
TDP1 inh = blocks human tyrosyl-DNA phosphodiesterase 1; recombinant TDP1, AlphaScreen DNA substrate cleavage; Potency, µM (titrated, usually from 130 µM), hits mostly inhibitors; hit rate 0.28% among 350,000; note: nearly all actives have a fitted effect of over 40% in size
Target sequence (Q9NUW8 whole entry, looked up): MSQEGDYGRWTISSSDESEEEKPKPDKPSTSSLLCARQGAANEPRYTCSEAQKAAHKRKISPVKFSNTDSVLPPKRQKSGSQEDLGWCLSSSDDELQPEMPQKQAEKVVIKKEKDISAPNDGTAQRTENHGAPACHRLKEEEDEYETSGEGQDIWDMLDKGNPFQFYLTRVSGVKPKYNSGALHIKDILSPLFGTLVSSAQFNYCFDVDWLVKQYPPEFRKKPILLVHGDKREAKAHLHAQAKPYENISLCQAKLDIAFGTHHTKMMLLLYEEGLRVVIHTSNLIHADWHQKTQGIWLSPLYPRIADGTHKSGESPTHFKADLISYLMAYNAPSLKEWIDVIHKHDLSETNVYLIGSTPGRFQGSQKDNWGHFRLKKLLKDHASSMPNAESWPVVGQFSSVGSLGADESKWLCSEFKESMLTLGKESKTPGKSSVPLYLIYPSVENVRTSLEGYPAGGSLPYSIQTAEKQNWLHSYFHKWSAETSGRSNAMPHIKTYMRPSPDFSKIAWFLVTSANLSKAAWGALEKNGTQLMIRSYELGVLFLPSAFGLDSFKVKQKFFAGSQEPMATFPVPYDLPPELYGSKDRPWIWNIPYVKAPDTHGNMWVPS
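Recombinant human Tdp1 (E. coli-expressed, 1 nM final) preincubated with compounds 15 min at room temperature, then 5'-biotin/3'-phosphotyrosine-FITC DNA substrate (15 nM final) added for 5 min. AlphaScreen beads (10 ug/ml final) added 10 min; cleavage lowers signal.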
Large screens that a line does not name were inactive; ! = not active in a repeat. Only some compounds are listed: those with a hit (about 19% of all), similar ones and a draw of the others. Unless noted, calls come from the whole dose curve; as a rule, active = well fitted curve in the direction sought with a large enough effect; inconclusive = small, poorly fitted or top-dose-only effect, or another doubt; inactive = no such curve, though single readings can be large; an effect the other way counts as inactive or inconclusive.

CCOc1ccccc1NC(=O)CSc1c(C)cnc2c1c(=O)n(C)c(=O)n2C	TDP1 cell noCPT inconclusive, DT40 TDP1 CPT inconclusive (no result: IL-1B inflam inh)
CCN(C(=O)c1nn(C)c2c1CSc1ccccc1-2)c1cccc(C)c1	TDP1 cell noCPT 21µM, DT40 TDP1 CPT 12µM, TGFb SMAD3 inh inconclusive (no result: IL-1B inflam inh)
COC(=O)CCc1sc(NC2CCCCC2)nc1-c1ccc(OC)cc1	TDP1 cell noCPT 18.4µM, DT40 TDP1 CPT 20.6µM
CCOC(=O)c1c(NC(=O)OC)sc2c1CCC2	none
CC(C)[C@H](N)c1nnc(SCC(=O)c2ccc(Cl)cc2)o1	TDP1 cell noCPT 13µM, DT40 TDP1 CPT 11.6µM
NC(=O)CC(NC(=O)c1cccc(Br)c1)c1ccc(NC2CCCCCCCCCCC2)c([N+](=O)[O-])c1 (centres undefined)	none (no result: TDP1 inh)
C[C@@H]1CCC(=O)N(CC[C@H](Sc2ccccc2)c2ccccc2)CC1	TDP1 cell noCPT 12.6µM, DT40 TDP1 CPT 12.6µM, TGFb SMAD3 inh 17.8µM! (no result: TDP1 inh)
CCOC(=O)N1CCN(C(=O)CSc2nnc(-c3cccc(OC)c3)o2)CC1	TDP1 cell noCPT 23.1µM, DT40 TDP1 CPT 16.4µM
N#Cc1ccccc1CN1C(=O)c2ccccc2S1(=O)=O	none
COc1cccc(N2CCN(c3ncc4c(n3)CCN(Cc3ccc(Br)cc3)C4)CC2)c1	TDP1 cell noCPT 9.2µM, DT40 TDP1 CPT 13µM, TGFb SMAD3 inh inconclusive (no result: IL-1B inflam inh)
CCNCc1cc(Cl)c(OCc2ccccc2)c(OCC)c1	TDP1 cell noCPT inconclusive, IL-1B inflam inh -93.4, DT40 TDP1 CPT inconclusive, TGFb SMAD3 inh inconclusive
C/C(=N\NC(=O)C(=O)Nc1cc(Cl)ccc1Cl)c1ccncc1	none
CCn1cc(C(=O)N2CCN(c3ccccc3F)CC2)c(=O)c2cc(S(=O)(=O)N(C)C3CCCCC3)ccc21	TDP1 cell noCPT inconclusive (no result: IL-1B inflam inh)
Cc1ccc2nc3sc(C(=O)N4CCCc5ccccc54)c(N)c3cc2c1	TDP1 cell noCPT 15µM, DT40 TDP1 CPT inconclusive
CCOC(=O)c1[nH]c2c(c1Cc1ccccc1)C(=O)CC(c1ccc(C(C)(C)C)cc1)C2 (centres undefined)	TDP1 cell noCPT inconclusive, DT40 TDP1 CPT inconclusive (no result: IL-1B inflam inh)
CCc1ccc(CNC(=O)c2nn(-c3ccc(OC)c(Cl)c3)c(=O)c3c2c2ccccc2n3C)cc1	none (no result: IL-1B inflam inh)
O=C(Nc1cnn(Cc2c(Cl)cccc2Cl)c1)C(c1ccccc1)c1ccccc1	TDP1 cell noCPT 16µM, DT40 TDP1 CPT 23µM
Fc1ccc(N2CCN(C(c3cccs3)c3nnnn3CCc3ccccc3)CC2)cc1 (centres undefined)	TDP1 cell noCPT 23µM, DT40 TDP1 CPT inconclusive
O=C(NC(=S)NCCc1ccccc1)c1ccco1	TDP1 cell noCPT inconclusive, DT40 TDP1 CPT inconclusive, TGFb SMAD3 inh inconclusive
Cc1[nH]c(-c2ccc(F)cc2)cc1C(=O)N1CCN(c2ccc(Cl)cc2)CC1	TDP1 cell noCPT inconclusive, DT40 TDP1 CPT inconclusive, TGFb SMAD3 inh inconclusive (no result: TDP1 inh)
O=C1c2ccccc2NC(c2ccco2)N1/N=C/c1ccco1 (centres undefined)	none
COc1ccccc1CNC(=O)CNC(=O)c1ccc(Br)o1	TDP1 cell noCPT inconclusive
CCOc1cc(CNc2ccccc2)cc(Br)c1OCc1ccccc1F	TDP1 cell noCPT inconclusive, DT40 TDP1 CPT inconclusive
COCCNC(=S)N(C)C1(c2ccccc2Cl)CCCCC1=O (centres undefined)	none
CCOc1ccc(NC(=O)C(=O)c2cc(C)n(-c3cc(C)cc(C)c3)c2C)cc1	TDP1 cell noCPT 20.6µM, DT40 TDP1 CPT inconclusive (no result: IL-1B inflam inh)
Cn1nc(C(=O)OCC(=O)NC2CCS(=O)(=O)C2)c2ccccc2c1=O (centres undefined)	none
CCS(=O)(=O)N1CCc2cc(C(=O)Nc3ccc(OC)c(Cl)c3)ccc21	TDP1 cell noCPT 18.4µM, DT40 TDP1 CPT inconclusive (no result: IL-1B inflam inh)
O=C(CN1CCN(Cc2ccc(F)cc2)C1=O)NCc1ccc(F)cc1	none (no result: IL-1B inflam inh)
CCn1c(-c2ccccc2F)nc2cc(NC(C)=O)cc(C(=O)NC(c3ccccn3)C(F)(F)F)c21 (centres undefined)	TDP1 cell noCPT inconclusive (no result: HepG2 viability, IL-1B inflam inh, TGFb SMAD3 inh, TDP1 inh)
O=C(Cn1cc(S(=O)(=O)Cc2ccccc2Cl)c2ccccc21)NCc1ccccc1Cl	TDP1 cell noCPT inconclusive, DT40 TDP1 CPT inconclusive, TGFb SMAD3 inh inconclusive (no result: IL-1B inflam inh)
O=C(Cn1cncn1)N1CCOc2ccc(CN3CCN(c4ccccc4)CC3)cc2C1	none (no result: HepG2 viability, IL-1B inflam inh, TGFb SMAD3 inh, TDP1 inh)
O=C(Nc1ccncc1)c1ccc(Cl)c(Cl)c1	TDP1 cell noCPT 12µM, IL-1B inflam inh inconclusive
CN(C)c1ncc(C2=C(Cl)C(=O)C(N3CCCC3)=C(Cl)C2=O)s1	TDP1 cell noCPT 1.16µM, IL-1B inflam inh -103.8, DT40 TDP1 CPT 0.92µM (no result: TDP1 inh)
CCOc1ccc(NCc2cccn2-c2nnc(N3CCC(C(=O)NCCc4ccc(OCC)c(OCC)c4)CC3)s2)cc1	TDP1 cell noCPT 8.2µM, DT40 TDP1 CPT 15µM (no result: IL-1B inflam inh, TGFb SMAD3 inh)
O=C(c1cccnc1)N1CCCc2ccccc21	none
COc1cc(/C=C/c2nc(C#N)c(N3CCC(C)CC3)o2)cc(OC)c1OC	TDP1 cell noCPT 7.31µM, DT40 TDP1 CPT 10.3µM (no result: IL-1B inflam inh)
CN1CCC(CC(C(=O)N2CCCC2)(c2ccccc2)c2ccccc2)C1 (centres undefined)	TDP1 cell noCPT inconclusive, DT40 TDP1 CPT 23.1µM (no result: TDP1 inh)

Source: PubChem BioAssay (National Center for Advancing Translational Sciences (NCATS))
